We go through six sequences from PMC11006913.

Assay in all cases: PBM; 200 nM protein, PBS
Holding throughout (settings): dsDNA, one strand shown

The target of test [1] is HOXB9 (Homo sapiens, UniProt P17482 171-250, T197M).
The target of test [2] is HOXC9 (Homo sapiens, UniProt P31274 178-260, K195R).
Test [3] deals with HOXC10 (Homo sapiens, UniProt Q9NYD6 254-340).
For test [4], the target named is HOXC9 (Homo sapiens, UniProt P31274 178-260).
The target in test [5] is HOXC9 (Homo sapiens, UniProt P31274 178-260, R193K).
HOXC9 (Homo sapiens, UniProt P31274 178-260, R193K), sequence (P31274 178-260 R193K): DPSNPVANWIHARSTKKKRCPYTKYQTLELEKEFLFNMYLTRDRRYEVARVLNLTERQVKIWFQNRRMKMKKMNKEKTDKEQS
A further test has as its target HOXA2 (Homo sapiens, UniProt O43364 129-215, R185K).
For test [6], the target named is HOXC10 (Homo sapiens, UniProt Q9NYD6 254-340, K271E).
HOXC10 (Homo sapiens, UniProt Q9NYD6 254-340, K271E), sequence (Q9NYD6 254-340 K271E): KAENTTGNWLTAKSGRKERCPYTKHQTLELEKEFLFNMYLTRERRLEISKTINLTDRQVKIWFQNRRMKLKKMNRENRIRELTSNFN
Test [7] has as its target HOXC9 (Homo sapiens, UniProt P31274 178-260, R222W).
Test [8] concerns the target HOXB9 (Homo sapiens, UniProt P17482 171-250).
For test [9], the target named is HOXD13 (Homo sapiens, UniProt P35453 263-343, T313R).
HOXD13 (Homo sapiens, UniProt P35453 263-343, T313R), sequence (P35453 263-343 T313R): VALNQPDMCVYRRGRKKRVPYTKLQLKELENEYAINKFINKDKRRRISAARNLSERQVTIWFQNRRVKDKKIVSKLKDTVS
The target of test [10] is HOXD13 (Homo sapiens, UniProt P35453 263-343).
HOXD13 (Homo sapiens, UniProt P35453 263-343), sequence (P35453 263-343): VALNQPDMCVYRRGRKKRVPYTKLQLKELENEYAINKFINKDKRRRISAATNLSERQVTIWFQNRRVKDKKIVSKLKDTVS
The target of test [11] is HOXD13 (Homo sapiens, UniProt P35453 263-343, T313A).
HOXD13 (Homo sapiens, UniProt P35453 263-343, T313A), sequence (P35453 263-343 T313A): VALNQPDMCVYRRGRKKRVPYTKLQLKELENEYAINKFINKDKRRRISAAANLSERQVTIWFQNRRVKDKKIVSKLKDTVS
The target of test [12] is HOXB9 (Homo sapiens, UniProt P17482 171-250, R186Q).
HOXB9 (Homo sapiens, UniProt P17482 171-250, R186Q), sequence (P17482 171-250 R186Q): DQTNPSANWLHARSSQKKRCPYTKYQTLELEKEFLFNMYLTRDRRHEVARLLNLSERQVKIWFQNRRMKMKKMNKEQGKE

HOXB9 (Homo sapiens, UniProt P17482 171-250, T197M), sequence (P17482 171-250 T197M): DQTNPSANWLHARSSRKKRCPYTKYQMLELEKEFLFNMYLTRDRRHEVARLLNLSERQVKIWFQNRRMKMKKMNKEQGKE
HOXB9 (Homo sapiens, UniProt P17482 171-250), sequence (P17482 171-250): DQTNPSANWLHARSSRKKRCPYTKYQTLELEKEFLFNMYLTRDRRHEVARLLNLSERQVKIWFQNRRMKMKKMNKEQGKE
HOXC9 (Homo sapiens, UniProt P31274 178-260), sequence (P31274 178-260): as the sequence (P31274 178-260 R193K) above, with K16R counted along it
HOXC10 (Homo sapiens, UniProt Q9NYD6 254-340), sequence (Q9NYD6 254-340): as the sequence (Q9NYD6 254-340 K271E) above, with E18K counted along it
HOXC9 (Homo sapiens, UniProt P31274 178-260, R222W), sequence (P31274 178-260 R222W): as the sequence (P31274 178-260 R193K) above, with K16R, R45W counted along it
HOXC9 (Homo sapiens, UniProt P31274 178-260, K195R), sequence (P31274 178-260 K195R): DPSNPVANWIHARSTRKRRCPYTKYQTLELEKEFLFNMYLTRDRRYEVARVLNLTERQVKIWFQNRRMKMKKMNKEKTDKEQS
HOXA2, sequence (O43364 129-215 R185K): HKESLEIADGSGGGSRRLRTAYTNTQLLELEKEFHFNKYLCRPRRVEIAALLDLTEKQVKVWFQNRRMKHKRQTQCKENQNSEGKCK

As to ATCGTTAA, the binding signal with HOXB9 [1] is 9.99 upbm affinity estimate (log intensity, higher = more binding, comparable within an allelic series); with HOXC9 [2], 12.5 upbm affinity estimate (log intensity, higher = more binding, comparable within an allelic series); with HOXC10 [3], 12.4 upbm affinity estimate (log intensity, higher = more binding, comparable within an allelic series); with HOXC9 [4], 12.6 upbm affinity estimate (log intensity, higher = more binding, comparable within an allelic series); in the test with HOXC9 [5] it was 12.5 upbm affinity estimate (log intensity, higher = more binding, comparable within an allelic series); in the test with HOXA2 it was 13.1 upbm affinity estimate (log intensity, higher = more binding, comparable within an allelic series). Also, the binding signal is 12.1 upbm affinity estimate (log intensity, higher = more binding, comparable within an allelic series) with HOXC10 [6] and 10.7 upbm affinity estimate (log intensity, higher = more binding, comparable within an allelic series) with HOXC9 [7].
Turning to ATTTATGA, the binding signal was 9.81 upbm affinity estimate (log intensity, higher = more binding, comparable within an allelic series) in the test with HOXB9 [1]; 12.5 upbm affinity estimate (log intensity, higher = more binding, comparable within an allelic series) with HOXC9 [2]; 12.4 upbm affinity estimate (log intensity, higher = more binding, comparable within an allelic series) with HOXC10 [3]; 11.8 upbm affinity estimate (log intensity, higher = more binding, comparable within an allelic series) with HOXB9 [8]; 12.7 upbm affinity estimate (log intensity, higher = more binding, comparable within an allelic series) with HOXC9 [4]; 10.9 upbm affinity estimate (log intensity, higher = more binding, comparable within an allelic series) in the test with HOXD13 [9]. Also, the binding signal in the test with HOXC9 [5] was 12.6 upbm affinity estimate (log intensity, higher = more binding, comparable within an allelic series); in the test with HOXD13 [10], 12 upbm affinity estimate (log intensity, higher = more binding, comparable within an allelic series); with HOXC10 [6] it was 11.7 upbm affinity estimate (log intensity, higher = more binding, comparable within an allelic series); with HOXD13 [11], 11.8 upbm affinity estimate (log intensity, higher = more binding, comparable within an allelic series); with HOXB9 [12], 11.5 upbm affinity estimate (log intensity, higher = more binding, comparable within an allelic series); with HOXC9 [7] it was 11.1 upbm affinity estimate (log intensity, higher = more binding, comparable within an allelic series).
For the sequence ATTTTATG, the binding signal with HOXB9 [1] is 9.94 upbm affinity estimate (log intensity, higher = more binding, comparable within an allelic series); with HOXC9 [2], 13 upbm affinity estimate (log intensity, higher = more binding, comparable within an allelic series); with HOXC10 [3], 12.7 upbm affinity estimate (log intensity, higher = more binding, comparable within an allelic series); in the test with HOXB9 [8], 12.5 upbm affinity estimate (log intensity, higher = more binding, comparable within an allelic series); in the test with HOXC9 [4], 13.1 upbm affinity estimate (log intensity, higher = more binding, comparable within an allelic series); with HOXD13 [9], 10.8 upbm affinity estimate (log intensity, higher = more binding, comparable within an allelic series). Besides, the binding signal with HOXC9 [5] was 13 upbm affinity estimate (log intensity, higher = more binding, comparable within an allelic series); with HOXD13 [10], 11.8 upbm affinity estimate (log intensity, higher = more binding, comparable within an allelic series); with HOXC10 [6], 12.1 upbm affinity estimate (log intensity, higher = more binding, comparable within an allelic series); in the test with HOXD13 [11] it was 11.5 upbm affinity estimate (log intensity, higher = more binding, comparable within an allelic series); with HOXB9 [12], 12.1 upbm affinity estimate (log intensity, higher = more binding, comparable within an allelic series); with HOXC9 [7], 11.4 upbm affinity estimate (log intensity, higher = more binding, comparable within an allelic series).
Take TCATAAAA: the binding signal with HOXB9 [1] is 9.93 upbm affinity estimate (log intensity, higher = more binding, comparable within an allelic series); with HOXC9 [2], 13 upbm affinity estimate (log intensity, higher = more binding, comparable within an allelic series); with HOXC10 [3], 12.8 upbm affinity estimate (log intensity, higher = more binding, comparable within an allelic series); with HOXB9 [8] it was 12.4 upbm affinity estimate (log intensity, higher = more binding, comparable within an allelic series); with HOXC9 [4], 13.1 upbm affinity estimate (log intensity, higher = more binding, comparable within an allelic series); with HOXD13 [9], 11 upbm affinity estimate (log intensity, higher = more binding, comparable within an allelic series). The binding signal in the test with HOXC9 [5] was 12.9 upbm affinity estimate (log intensity, higher = more binding, comparable within an allelic series); with HOXD13 [10], 12.2 upbm affinity estimate (log intensity, higher = more binding, comparable within an allelic series); with HOXC10 [6], 12.3 upbm affinity estimate (log intensity, higher = more binding, comparable within an allelic series); with HOXD13 [11] it was 11.9 upbm affinity estimate (log intensity, higher = more binding, comparable within an allelic series); in the test with HOXB9 [12] it was 12.1 upbm affinity estimate (log intensity, higher = more binding, comparable within an allelic series); in the test with HOXC9 [7], 11.3 upbm affinity estimate (log intensity, higher = more binding, comparable within an allelic series).
As for CCCTCACC, the binding signal was 8.63 upbm affinity estimate (log intensity, higher = more binding, comparable within an allelic series) with HOXB9 [1]; 9.5 upbm affinity estimate (log intensity, higher = more binding, comparable within an allelic series) with HOXC9 [2]; 9.97 upbm affinity estimate (log intensity, higher = more binding, comparable within an allelic series) with HOXC10 [3]; 8.28 upbm affinity estimate (log intensity, higher = more binding, comparable within an allelic series) with HOXB9 [8]; 9.44 upbm affinity estimate (log intensity, higher = more binding, comparable within an allelic series) with HOXC9 [4]; 9.56 upbm affinity estimate (log intensity, higher = more binding, comparable within an allelic series) with HOXC9 [5]. The binding signal is 9.96 upbm affinity estimate (log intensity, higher = more binding, comparable within an allelic series) in the test with HOXC10 [6]; 8.43 upbm affinity estimate (log intensity, higher = more binding, comparable within an allelic series) in the test with HOXB9 [12]; 9.7 upbm affinity estimate (log intensity, higher = more binding, comparable within an allelic series) with HOXC9 [7].
As for ATCGTAAA, the binding signal in the test with HOXB9 [1] was 9.78 upbm affinity estimate (log intensity, higher = more binding, comparable within an allelic series); with HOXC9 [2] it was 12.6 upbm affinity estimate (log intensity, higher = more binding, comparable within an allelic series); in the test with HOXC10 [3], 12.7 upbm affinity estimate (log intensity, higher = more binding, comparable within an allelic series); in the test with HOXB9 [8], 11.9 upbm affinity estimate (log intensity, higher = more binding, comparable within an allelic series); in the test with HOXC9 [4], 12.9 upbm affinity estimate (log intensity, higher = more binding, comparable within an allelic series); with HOXD13 [9], 10.9 upbm affinity estimate (log intensity, higher = more binding, comparable within an allelic series). In addition, the binding signal with HOXC9 [5] is 12.6 upbm affinity estimate (log intensity, higher = more binding, comparable within an allelic series); with HOXD13 [10] it was 12.1 upbm affinity estimate (log intensity, higher = more binding, comparable within an allelic series); with HOXC10 [6] it was 12.1 upbm affinity estimate (log intensity, higher = more binding, comparable within an allelic series); in the test with HOXD13 [11], 11.8 upbm affinity estimate (log intensity, higher = more binding, comparable within an allelic series); with HOXB9 [12] it was 11.4 upbm affinity estimate (log intensity, higher = more binding, comparable within an allelic series); with HOXC9 [7] it was 10.8 upbm affinity estimate (log intensity, higher = more binding, comparable within an allelic series).
